According to the OligoGym collection:

target: SMYD3; assay: pooled miR-30 sensor sort-seq; sequence = guide strand; conditions: shRNA
Further: reference of the scale not given here.

Sequence	sensor-assay potency score (higher = more potent)
TAGAATCAAATCTTCAATCAGG	-0.0994
TAATATTTGACTCCAGATCATA	-1.27
TTGAACTTCCTTCCATACTTGC	-0.357
TAGCATATCAGCATCCTTGTCC	0.139
TAGCACTACAGTATTTGGCGAC	0.0593
TTCTTCTAAAAGTAGAATCAAA	-1.27
TTTTCTGACACTTAGCACTACA	-0.327
TTTGTTAATATTTGACTCCAGA	-0.278
TTGAACACAATCGAACAGTTGG	0.615
TTTTTCTGACACTTAGCACTAC	-0.019
TAGGCCAACACCAACTTCCTGC	0.026

target: SNAP23; assay: as above; conditions: shRNA

Sequence	sensor-assay potency score (higher = more potent)
TTGAGTCAGGTTCTCTTCCATT	-1.05
TTGGTTGCTGAAGCTGACCATT	-0.861
TAATCTGGTGAGCTCTCTGTTG	-0.844
TTCTTTGTTCTATTACATGGGC	-0.51
TTATTTGTGGATTTTGAGCATC	-0.871
TTAGTTATGCTATTACATGGGC	-0.215
TTGGTGTCAGCCTTGTCTGTGA	0.24
TTAGATACTACATTGCAAGGTG	0.78
TTGTTCCTTTTGTTCATCCAGC	-0.861
TAATGTATCCACCACTGGCTGC	-0.654
TTTTACTGAGGTAACAACCTCT	0.719
TATAACTGCAACTTAAATCAAA	-0.858

target: SNAPC2; assay: as above; conditions: shRNA

Sequence	sensor-assay potency score (higher = more potent)
TAGATCTTCTCAAAGTCCACAG	-0.173
TCAGGGGACAGATCCCAGCTGC	-0.373
TGTAGATCTTCTCAAAGTCCAC	-0.752
TTTCAGTTCGCTGTGCTCGGCC	-0.483
TTCAGTGGAGGGACCAGCCGAC	-0.383
TATCTTCTCAGCCAGATCCGTC	-0.959
AAGTGACATGAGCAGGTCGAGG	-1.64
AGTACTTGTAGATCTTCTCAAA	-1.85
AAGTACTTGTAGATCTTCTCAA	0.257
TTATCTTCTCAGCCAGATCCGT	-0.528
TCAGCTGCTGAGAGCTCGGGGC	-1.02
TTCTCAGCCAGATCCGTCCAGA	-0.94

target: SNCG; assay: as above; conditions: shRNA

Sequence	sensor-assay potency score (higher = more potent)
TTGCGCACCACCCCGGAGGTGA	-1.19
TTTGGATGCCACACCCTCCTGT	-0.0802
TCTCTTTGGATGCCACACCCTC	-1.21
TACAACATTCTCCTTGGTCTTG	-0.826
TTCTCCTTGGTCTTGGCTCCCA	-0.654
